Source: PubChem BioAssay (EPA / NIEHS)
Activity calls are given as the source filed them. Rule for the calls: active = hit-call score of the fitted dose curve at least 0.9, where 1 is the maximum; inactive = score below 0.9.

system: not listed separately; assay: CCTE_Deisenroth_DEVTOX-GLR_Pluri_CellCount: Viability Assessment in CCTE's DevTox GLR-Pluri Assay Evaluation of Total Cell Counts, Deisenroth Lab (AID 2284430)
How it was run: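 Cytotoxicity readout: fluorescent nuclei counts by high-content imaging, expressed as percent change relative to 0.2% DMSO. Human RUES2-GLR pluripotent line differentiated 48 h, dosed twice at 24-h intervals across 1 nM - 200 uM (10 points).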

| SMILES | outcome | AC50 |
| --- | --- | --- |
| O=C(O)c1cc(N=Nc2ccc(S(=O)(=O)Nc3ccccn3)cc2)ccc1O | inactive |  |
| Cn1c(=O)c2c(ncn2C)n(C)c1=O | inactive |  |
| C[C@](N)(Cc1ccc(O)c(O)c1)C(=O)O | inactive |  |
| NC(=O)NO | inactive |  |
| O=C1CCC(N2C(=O)c3ccccc3C2=O)C(=O)N1 (stereo not drawn) | inactive |  |
| Nc1nc2ncc(CNc3ccc(C(=O)N[C@@H](CCC(=O)O)C(=O)O)cc3)nc2c(=O)[nH]1 | inactive |  |
| CC[C@H](C)C(=O)O[C@H]1C[C@@H](C)C=C2C=C[C@H](C)[C@H](CC[C@@H]3C[C@@H](O)CC(=O)O3)[C@H]21 |  | 9.67 µM (active) |

system: TTR (gene 7276); assay: CCTE_GLTED_hTTR_0.125uM: CCTE's human Transthyretin (hTTR) Inhibition Assay, with 0.125uM TTR, Great Lakes Toxicology and Ecology Division (GLTED) Lab (AID 2284431);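 note: hits lower the fluorescence signal relative to DMSO baseline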
How it was run: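 Probe-displacement format: chemicals competing for the T4 site release ANSA from 0.125uM TTR during a 2 h incubation, measured by fluorescence at 380 excitation and 475 emission.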

| SMILES | AC50 |
| --- | --- |
| O=C(O)c1cc(N=Nc2ccc(S(=O)(=O)Nc3ccccn3)cc2)ccc1O | 0.422 µM (active) |
| Nc1ccc(Nc2ccccc2)cc1 | 31.5 µM (active) |
| CC(C)=CCCC(C)CCO (stereo not drawn) | 45.8 µM (active) |
| COC(=O)c1c(Cl)c(Cl)c(C(=O)OC)c(Cl)c1Cl | 0.0546 µM (active) |
| Oc1ccc2c(c1)-c1ccccc1C2 | 7.96 µM (active) |
| O=C(O)c1cccc(Oc2ccccc2)c1 | 0.542 µM (active) |
| COc1ccc(/C=C/S(=O)(=O)NC(=O)c2ccc(C)cc2Cl)cc1 | 12.1 µM (active) |
| O=C(OC[C@H]1O[C@@H](OC(=O)c2cc(O)c(O)c(OC(=O)c3cc(O)c(O)c(O)c3)c2)[C@H](OC(=O)c2cc(O)c(O)c(OC(=O)c3cc(O)c(O)c(O)c3)c2)[C@@H](OC(=O)c2cc(O)c(O)c(OC(=O)c3cc(O)c(O)c(O)c3)c2)[C@@H]1OC(=O)c1cc(O)c(O)c(OC(=O)c2cc(O)c(O)c(O)c2)c1)c1cc(O)c(O)c(OC(=O)c2cc(O)c(O)c(O)c2)c1 | 0.252 µM (active) |
| Cn1cnc([N+](=O)[O-])c1Sc1ncnc2nc[nH]c12 | 25.1 µM (active) |
| O=C(NS(=O)(=O)/C=C/c1ccccc1)c1ccc(F)cc1Cl | 13 µM (active) |
| C=CCCCCCCCCC(=O)O | 7.39 µM (active) |
